As usually defined, the inhibition is the change of the read-out against control, counted positive when it falls.

In all, about 220,000 compounds went through this assay and about 3,300 (1.5%) were called active. This excerpt belongs to a sample that is enriched for actives. Unmarked numbers belong to inactive results.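 How the source made its calls: active means compounds that cut the protein-peptide binding signal by more than 50% relative to plate controls in a single-dose test; inactive means the rest.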

In this assay the target is Induced myeloid leukemia cell differentiation protein Mcl-1 (Homo sapiens) (UniProt Q07820). Briefly: Mcl-1/Noxa binding inhibitors, primary screen, biochemical, TR-FRET, 1536-well (AID 1022).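 Further: His-tagged Mcl-1 with rhodamine Noxa BH3 peptide and terbium anti-His antibody; 0% = Mcl-1 plus Noxa peptide wells and 100% = peptide-only wells.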 The following applies: TR-FRET Mcl-1/Noxa peptide binding, 2 h; at 21.7 µM; stronger effect = higher value. (In TR-FRET formats the signal depends on donor and acceptor labels being close together.)
Sequence of Induced myeloid leukemia cell differentiation protein Mcl-1 (Homo sapiens) (Q07820 whole entry, looked up): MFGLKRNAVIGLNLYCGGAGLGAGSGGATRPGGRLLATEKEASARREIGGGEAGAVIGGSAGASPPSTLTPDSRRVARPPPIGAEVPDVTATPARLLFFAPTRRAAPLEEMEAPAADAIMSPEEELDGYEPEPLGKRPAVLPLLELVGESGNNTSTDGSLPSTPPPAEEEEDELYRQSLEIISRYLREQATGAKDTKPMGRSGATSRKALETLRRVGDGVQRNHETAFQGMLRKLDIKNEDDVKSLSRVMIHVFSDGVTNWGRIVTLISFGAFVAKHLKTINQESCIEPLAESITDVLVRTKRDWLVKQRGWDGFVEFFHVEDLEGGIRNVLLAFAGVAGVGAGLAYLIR
For the compound `CSc1n[nH]c(=S)n1N`, the inhibition was -7.77%.
In the case of `O=C(OCC1O[C@@H](OC(=O)c2cc(O)c(O)c(O)c2)[C@@H](OC(=O)c2cc(O)c(O)c(O)c2)[C@@H](OC(=O)c2cc(O)c(O)c(O)c2)[C@@H]1OC(=O)c1cc(O)c(O)c(O)c1)c1cc(O)c(O)c(O)c1` (stereo not given in full), the inhibition is 114% (active).
The result for `C=CCN(c1ccccc1C(=O)NCC(=O)OCC)S(=O)(=O)c1ccc(C)cc1` reads 8.19%.
In the case of `COc1ccccc1C1=Nc2cccc3cccc(c23)N1`, the inhibition is 75.8% (active).
As for `O=S(=O)(/C=C/c1ccccc1)NCCc1ccccn1`, the inhibition is 70% (active).
For `CC1=CC(C)(C)NC(=S)N1NC(=O)c1ccccc1Cl`, the inhibition is 5.81%.
The result for `CC(C)OP(=O)(OC(C)C)C(Nc1ccccc1)c1cccc([N+](=O)[O-])c1` (stereo not given) reads 6.5%; that for `Cc1cc(/C=C2/C(=N)N3C(=NC2=O)SN=C3S(C)(=O)=O)c(C)n1-c1ccccc1`, 16.9%.
With `CCOC(=O)C1(S(=O)(=O)c2ccccc2)CCN(Cc2ccccc2)CC1`, the inhibition was 10.4%.
To `O=C1CCCC(O)=C1N=Nc1ccc(S(=O)(=O)N2CCOCC2)cc1` belongs 23.9%; to `NC(=O)N/N=C\c1cccs1`, -22.2%.
On to `Cn1c2ccccc2c(=O)c2c(=O)n(Cc3ccco3)c(COc3ccccc3)nc21`, for which the inhibition is 60% (active).
To `COc1ccccc1Cn1c(CO)nc2ccccc21` belongs 7.12%.
To `O=C(Nc1nnc(SCc2ccccc2)s1)c1ccco1` belongs -9.36%; to `CCc1ccc(NC(=O)N[C@H](C(=O)O)C(C)CC)cc1` (stereo not given in full), 16.4%; to `CCS(=O)(=O)C1=NSC2=NC(=O)/C(=C\c3cc(C)n(-c4cccc(OC)c4)c3C)C(=N)N21`, 37.6%.
The result for `O=C(Nc1ccc(Cl)cc1)Nc1ccc(Oc2cccnc2)nc1` reads 26.5%; that for `COc1cc(/C=N\Nc2nc(-c3cccs3)c(NC(C)=O)s2)ccc1O`, 95.2% (active).
With `COc1cc(OC)cc(C(=O)OCC(=O)Nc2ccc(F)cc2F)c1`, the inhibition was 2.79%.
To `O=C(CC12CC3CC(CC(C3)C1)C2)NCc1ccco1` belongs 2.69%.
For the compound `O=C(COC(=O)C12CC3CC(CC(C3)C1)C2)NCc1ccco1`, the inhibition was 54.8% (active).
On to `O=C(COC(=O)CCC(=O)c1cccs1)NCc1ccco1`, for which the inhibition is 41%.
To `COc1ccc(NC(=S)N2CCc3cc(OC)c(OC)cc3C2)cc1` belongs 11.1%.
`CC(/C=N/NC(=O)c1cc(-c2ccc3ccccc3c2)n[nH]1)=C\c1ccco1`: the inhibition was 78.8% (active).
With `CC(/C=N/NC(=O)c1ccncc1)=C\c1ccco1`, the inhibition was 16.1%.
To `Cc1ccc(-c2cc(C(=O)N/N=C/C=C/c3ccco3)c3ccccc3n2)cc1C` belongs 19.7%.
To `COc1ccc(NC(=O)CSc2ncnc3[nH]ncc23)cc1` belongs 16.1%; to `CCN(CC)c1ccc(NC(=O)C2CCC(CNc3c(N4CCCC4)c(=O)c3=O)CC2)c(C)c1` (stereo not given), 19.7%.
`O=C(O)C1CCN(c2ccc([N+](=O)[O-])cc2[N+](=O)[O-])CC1`: the inhibition is 23.9%.
The result for `COc1ccc(N2CCN(c3ccc([N+](=O)[O-])cc3Cl)CC2)cc1` reads 11.9%.
In the case of `O=[N+]([O-])c1ccc(N2CCN(c3ccc(O)cc3)CC2)c(Cl)c1`, the inhibition was 65.2% (active).
`O=C(N/N=C/c1ccc([N+](=O)[O-])cc1)c1c[nH]c2ccccc12`: the inhibition was 14.4%.
To `Cc1nc2ccccc2cc1C(=O)N/N=C/c1ccc([N+](=O)[O-])cc1` belongs 9.39%; to `O=C(N/N=C/c1ccc(Cl)cc1)c1nc2ccc([N+](=O)[O-])cc2c(=O)[nH]1`, 71.4% (active).
For the compound `CN1CCc2ccccc2C1Cc1ccccc1NC(=O)c1sc2ccccc2c1Cl` (stereo not given), the inhibition is -2.87%.
Take `FC(F)(F)c1nc(-c2ccccc2)ncc1-c1nnnn1-c1ccccc1`: the inhibition was 35.2%.
The result for `C=CCNC(=S)N/N=C/c1ccc(C)s1` reads 7.32%.
To `Fc1ccc(-c2ccc(-c3nn4c(-c5ccco5)nnc4s3)o2)cc1` belongs 71% (active).
In the case of `Cc1nnc2sc(-c3ccco3)nn12`, the inhibition was 3.91%.
As for `FC(F)(F)c1nnc2sc(-c3ccco3)nn12`, the inhibition was 2.95%.
Consider `CNc1nnc(-c2ccco2)s1`, for which the inhibition is 6.49%.
The result for `Cc1ccc(OCC(=O)Nc2nnc(-c3ccco3)s2)cc1` reads 17.5%.
The result for `COc1ccc(OCC(=O)Nc2nnc(-c3ccco3)s2)cc1` reads 87.4% (active).
To `Cc1c([N+](=O)[O-])c(N)nn1C` belongs 12.1%.
On to `Cc1ccc(-c2nc(CS(=O)CC(=O)N3CCN(c4ncccn4)CC3)c(C)o2)cc1` (stereo not given), for which the inhibition is 54.7% (active).
As for `COc1ccc(-c2nc(CS(=O)CC(=O)N3CCc4ccccc4C3)c(C)o2)cc1` (stereo not given), the inhibition was 18.7%.
The result for `Cc1ccc(-c2nc(CS(=O)CC(=O)NC3CCCC3)c(C)o2)cc1` (stereo not given) reads 10%.
The result for `OC(c1ccccc1)C(CN1CCOCC1)c1ccccc1` (stereo not given) reads 6.74%; that for `COCCOC(=O)c1sc(=S)n(CCOC)c1N`, 51.1% (active); that for `COc1ccc(OC)c(C(=O)c2ccc(Cl)cc2)c1`, 6.99%.
For `Cc1cc(C)n(C(=O)c2ccc(C)c(S(=O)(=O)N3CCOCC3)c2)n1`, the inhibition is 72.5% (active).
Take `CC1=C/C(=N\S(=O)(=O)c2ccccc2)C(C(C)C)=CC1=O`: the inhibition was 17%.
As for `CCn1c(COc2ccccc2)nnc1SCC(=O)NCc1ccco1`, the inhibition was -18.1%.
Consider `CC12CN3CCN(CC(C3)/C1=N\NC(=O)c1ccccc1N)C2`, for which the inhibition is 15.5%.
Take `CCN(CC)CCN(C(=O)c1ccc(N2C(=O)CCC2=O)cc1)c1nc2cc3c(cc2s1)OCO3`: the inhibition was 59.3% (active).
Take `O=C(NCCCc1ccccc1)C1CCC(CNc2c(N3CCCCC3)c(=O)c2=O)CC1` (stereo not given): the inhibition was -3.38%.
To `CC(=O)Nc1cc(C(=O)O)ccc1S(=O)(=O)c1ccc(Cl)cc1` belongs 57.8% (active).
The result for `CCO[C@@H]1OC(C(=O)NC2CC2)=C[C@H](C)[C@H]1CCCO` reads -4.75%; that for `CCn1cc(C(=O)N2CCN(Cc3ccc4c(c3)OCO4)CC2)c2cc(OC)c(OC)cc2c1=O`, 4.25%.
The result for `O=C(NCc1ccccn1)c1cc(Br)ccc1Cl` reads 15.5%; that for `COc1cc(OC)c(-n2cc(-c3ccc(Cl)cc3)[nH]c2=O)cc1Cl`, 55.4% (active); that for `CCOC(=O)c1sc2nc(CSCC(=O)OCc3ccc(C(=O)OC)o3)[nH]c(=O)c2c1C`, 11.7%.
Regarding `O=C(Nc1ccccc1)Nc1nnc(COc2ccccc2F)s1`, the inhibition is 23.7%.
To `CC(C)Oc1ccc(CCC(=O)NNC(=S)NCc2ccccc2)cc1` belongs 0.21%.
To `O=C(NCc1ccccn1)c1cc(-c2ccccc2Cl)on1` belongs 8.56%.

Source of the values: PubChem BioAssay AID1022 (Emory University Molecular Libraries Screening Center, 2008).
